Screens as filed in PubChem.
The list is not random: actives were taken first. Their share in the collection is about 0.3%.
mcGAS inh: inhibitors of mouse cGAS; Q8C6L5; recombinant cGAS, Kinase-Glo ATP depletion luminescence; inhibition, % at 12.5 µM; actives 0.15% (n = 160,000); AID 1259399;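 note: 0% = negative control wells and 100% = reference inhibitor with no enzyme activity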
NPYLR7 ag: activates Aedes aegypti NPYLR7 receptor. HEK293T NPYLR7/Galpha15, GCaMP6s calcium fluorescence. activation, % at 10 µM. actives 0.15% (n = 270,000); in the data active = activation above about 40%;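 note: 0% = vehicle and 100% = reference agonist at the receptor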
hcGAS inh: inhibitors of human cGAS; actives 0.081% (n = 290,000); Q8N884; inhibition, % at 12.5 µM; recombinant h-cGAS, ATP depletion, Kinase-Glo luminescence;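 note: 0% = vehicle reaction and 100% = reaction without DNA for no activity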
Target sequence (Q8N884 whole entry, looked up): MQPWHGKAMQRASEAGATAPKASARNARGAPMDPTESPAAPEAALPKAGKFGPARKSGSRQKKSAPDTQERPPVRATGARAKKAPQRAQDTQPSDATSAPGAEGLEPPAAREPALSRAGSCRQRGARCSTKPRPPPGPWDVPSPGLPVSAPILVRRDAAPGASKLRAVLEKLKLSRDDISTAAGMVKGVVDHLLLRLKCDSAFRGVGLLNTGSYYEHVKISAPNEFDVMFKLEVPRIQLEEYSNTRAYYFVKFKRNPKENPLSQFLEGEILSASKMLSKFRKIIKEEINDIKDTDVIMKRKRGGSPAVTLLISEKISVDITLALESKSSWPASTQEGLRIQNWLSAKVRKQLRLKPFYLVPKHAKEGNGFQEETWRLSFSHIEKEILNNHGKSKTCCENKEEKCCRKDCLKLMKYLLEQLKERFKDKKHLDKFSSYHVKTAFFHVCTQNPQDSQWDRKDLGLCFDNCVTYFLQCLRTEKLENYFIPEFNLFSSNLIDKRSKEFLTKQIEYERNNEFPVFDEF
* marks the source's active call; other numbers are inactive results. Cut-off read from the data, not from the text of the source, unless noted: active = inhibition above about 40%; inactive = the rest.

Results for NCCCOC[C@@H]1CCCN2CCCCC12 (stereo not given in full) ?
NPYLR7 ag: 0; hcGAS inh: -4

What do the screens show for `Cc1cccc(C(=O)N2CCSC23CCNCC3)c1`?
NPYLR7 ag: 4; hcGAS inh: -4

What do the screens show for `CC(=O)N1CN(C(C)=O)CN(C(C)=O)C1`?
NPYLR7 ag: -5; hcGAS inh: -1

Results for N#CC1C(=N)Oc2c(c(=O)oc3ccccc23)C1c1ccc([N+](=O)[O-])o1 (stereo not given) ?
mcGAS inh: 59*; NPYLR7 ag: -12; hcGAS inh: -7

How did Cc1ccc(C)c(Cn2cccc(C(=O)Nc3ccc(F)c(F)c3F)c2=O)c1 do in these assays?
NPYLR7 ag: 27; hcGAS inh: 4

How did CCCCn1nc(C)c(C(=O)Nc2cc(C)ccc2F)c1Cl do in these assays?
NPYLR7 ag: 0; hcGAS inh: -13

How did O=C1NC(=O)C(=Cc2cn(-c3ccccc3)nc2-c2ccccc2)C(=O)N1 do in these assays?
mcGAS inh: -2; NPYLR7 ag: 16; hcGAS inh: 1

Results for O=c1c2ccccc2nc(CCl)n1-c1ccc(F)cc1 ?
mcGAS inh: 48*; NPYLR7 ag: -2; hcGAS inh: 0

What do the screens show for `O=[N+]([O-])c1ccc(O)c(Cl)c1`?
NPYLR7 ag: 6; hcGAS inh: 2

What do the screens show for `N#CC(C#N)=Cc1ccc(-c2ccccc2)cc1`?
mcGAS inh: 49*; NPYLR7 ag: -2; hcGAS inh: -4

How did O=C1NC(=O)N(Cc2ccccc2)C(=O)/C1=C\c1ccco1 do in these assays?
mcGAS inh: 44*; NPYLR7 ag: -5; hcGAS inh: 35

Results for CCCc1nc(C)cc(N2[C@H]3CCNC[C@@H]2CC3)n1 ?
NPYLR7 ag: 6; hcGAS inh: -1

What do the screens show for `O=C1NC(=O)N(Cc2ccccc2)C(=O)C1=Cc1ccco1`?
NPYLR7 ag: -6; hcGAS inh: -5

How did Cc1ccc(/C=C2\C(=O)NC(=O)N(c3ccc(Cl)cc3)C2=O)o1 do in these assays?
mcGAS inh: 0; NPYLR7 ag: 13; hcGAS inh: 2

What do the screens show for `Nc1c2c(nc3sc4c(c13)CCCC4)CCCCC2`?
mcGAS inh: -6; NPYLR7 ag: 42*; hcGAS inh: -8

What do the screens show for `O=C1NC(=O)C2=Cc3ccc(O)cc3OC2(O)N1` (stereo not given)?
mcGAS inh: -3; NPYLR7 ag: 193*; hcGAS inh: -1

Results for O=S(=O)(c1ccccc1OC(F)(F)F)N1CCN(CCOC(c2ccccc2)c2ccccc2)CC1 ?
mcGAS inh: -3; NPYLR7 ag: 2; hcGAS inh: 1

What do the screens show for `C[Se]C1=NC(c2ccccc2)=CC(c2ccco2)C1C#N` (stereo not given)?
hcGAS inh: -5

What do the screens show for `CCOC(=O)[C@@H]1[C@H]2CN(C(=O)COC)CCN2C[C@H]1c1ccccc1`?
mcGAS inh: -2; NPYLR7 ag: 7; hcGAS inh: -9

What do the screens show for `CCn1nc(C)c(NC(=O)CNC(C)Cc2cccs2)c1C` (stereo not given)?
NPYLR7 ag: 0; hcGAS inh: -6

How did O=c1c2c3c(sc2nc(SCCS(=O)(=O)F)n1-c1ccccc1)CCCC3 do in these assays?
mcGAS inh: -5; NPYLR7 ag: -4; hcGAS inh: -4

Results for CC1=NCCc2c1[nH]c1cc(O)ccc21 ?
mcGAS inh: -1; NPYLR7 ag: 65*; hcGAS inh: -2

What do the screens show for `COC(=O)[C@]12CCC(C)(C)C[C@H]1[C@H]1C(=O)C=C3[C@@]4(C)C=C(C#N)C(=O)C(C)(C)[C@@H]4CC[C@@]3(C)[C@]1(C)CC2`?
mcGAS inh: 52*; NPYLR7 ag: 1; hcGAS inh: 38

Results for N#Cc1c(O)c(Cl)c(Cl)c(C#N)c1Cl ?
mcGAS inh: 55*; NPYLR7 ag: 4; hcGAS inh: 30

What do the screens show for `O=[N+]([O-])c1c(Cl)ccc2c1no[n+]2[O-]`?
mcGAS inh: 93*; NPYLR7 ag: 2; hcGAS inh: 61*

Results for CC(C)(C)NCC(C)(O)c1ccc(Br)cc1 (stereo not given) ?
mcGAS inh: -5; NPYLR7 ag: 8; hcGAS inh: -4

How did NC(=O)N1CCC(NC(=O)CSC(c2ccccc2)c2ccc(Cl)cc2)C1 (stereo not given) do in these assays?
NPYLR7 ag: -1; hcGAS inh: -7

Results for O=c1[nH]c2ccccc2cc1C1NCCc2[nH]cnc21 (stereo not given) ?
NPYLR7 ag: 9; hcGAS inh: -5

How did CCC(NC(=O)c1cnn(C(C)(C)C)c1)c1ccccc1OC (stereo not given) do in these assays?
NPYLR7 ag: 6; hcGAS inh: -11

What do the screens show for `O=S(=O)(c1cc(Cl)cc(Cl)c1)N1CCN(CCOC(c2ccc(F)cc2)c2ccc(F)cc2)CC1`?
mcGAS inh: -5; NPYLR7 ag: 3; hcGAS inh: -4

How did CCCc1nc(C)cc(N2C[C@H]3CC[C@@H](C2)N3)n1 do in these assays?
mcGAS inh: -19; NPYLR7 ag: -5; hcGAS inh: -6

How did CCC(NC)c1nc2ccccc2c(=O)n1-c1ccc(F)cc1 (stereo not given) do in these assays?
NPYLR7 ag: 2; hcGAS inh: -7

Results for O=C1OC2(c3cc(Br)c(O)cc3Oc3c2cc(Br)c(O)[c]3[Hg])c2ccccc21 (stereo not given) ?
mcGAS inh: 30; NPYLR7 ag: 98*; hcGAS inh: 0
